Among all 340,000 compounds or so, about 20 (0.006%) were called active. Calls follow the shape of the dose curve; as a rule, active = well fitted inhibition curve with a large enough effect; inconclusive = small, poorly fitted or top-dose-only effect; inactive = no such curve, though single readings can be large or run the other way. For the sample, actives were picked, then their nearest neighbours and some compounds at random.
Target: Sphingomyelin phosphodiesterase (Homo sapiens) (UniProt P17405)
Assay: Inhibitors of Secretory Acid Sphingomyelinase (S-ASM): qHTS
Details: placental ASM, HMU-PC fluorogenic substrate, 60 min; series mostly up to 57.5 µM; activity change, negative = inhibition: at the top concentration
Source text: Atherosclerosis is the underlying process for cardiovascular disease and thus is a major contributor to disease burden in the population. […] Thus, selective small molecule inhibitors of S-ASM should block LDL modification and reduce aortic LDL retention and may serve as new agents for the treatment of atherosclerosis. In a collaboration between National Heart, Lung, and Blood Institute and the NCGC a high-throughput amenable screen was developed to identify potent and selective small molecule inhibitors of S-ASM. This enzymatic, fluorescent screen uses an ASM enzyme preparation derived from human placenta and was tested against the NIH Molecular Libraries Small Molecule Repository (MLSMR). NIH Chemical Genomics Center [NCGC] NIH Molecular Libraries Probe Centers Network [MLPCN] MLPCN Grant: MH093173-01 Assay Submitter (PI): Alan Remaley, National Heart, Lung, and Blood Institute and Wei Zhen, NIH Chemical Genomics Center
Two microliters of ASM enzyme (1:150 dilution from stock) are dispensed in 1536-well plate. 23 nL of compound and control are pinned into assay plate using the Kalypsys pintool. The plates are then incubated for 10 minutes at ambient room temperature. Then, 2 uL of the flurogenic substrate, HMU-PC0, (9 uM final) are added to the plate. An incubation for 60 minutes takes place at 37 masculineC. After that, 4 uL of stop solution is added to raise the pH to 10 to end the kinetic reaction. Plate is read on ViewLux, with detection set at Ex = 386 (10) nm and Em = 447 (10) nm.

Chain of Sphingomyelin phosphodiesterase (Homo sapiens) (P17405 47-631 limits assumed): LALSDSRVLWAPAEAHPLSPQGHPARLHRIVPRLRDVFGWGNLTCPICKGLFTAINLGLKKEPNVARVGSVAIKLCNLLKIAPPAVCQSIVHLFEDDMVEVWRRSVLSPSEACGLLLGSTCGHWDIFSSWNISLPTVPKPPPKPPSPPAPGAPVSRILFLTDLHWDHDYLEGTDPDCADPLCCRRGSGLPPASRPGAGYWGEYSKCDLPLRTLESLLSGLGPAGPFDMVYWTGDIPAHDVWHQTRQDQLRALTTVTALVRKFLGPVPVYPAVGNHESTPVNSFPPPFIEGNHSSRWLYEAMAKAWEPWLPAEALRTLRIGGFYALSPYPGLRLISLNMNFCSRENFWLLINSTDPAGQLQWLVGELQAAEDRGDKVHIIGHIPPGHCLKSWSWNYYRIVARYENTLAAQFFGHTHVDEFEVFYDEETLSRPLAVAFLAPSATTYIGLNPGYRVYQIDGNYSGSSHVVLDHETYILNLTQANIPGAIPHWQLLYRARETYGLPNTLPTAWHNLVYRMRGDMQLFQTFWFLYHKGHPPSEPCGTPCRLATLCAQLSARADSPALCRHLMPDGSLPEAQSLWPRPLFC

Activity change, negative = inhibition, inactive:
O=C(Cn1cc(/C=N/NC(=O)c2cccc(C(F)(F)F)c2)c2ccccc21)Nc1ccc(F)cc1 2.03%
COCCn1c(SCC(=O)Nc2nc(C)cs2)nnc1C(C)C 3.44%
Cc1cc(NC(=O)CSc2nc(=O)cc(N)n2-c2ccc(F)cc2)no1 3.93%
COC(=O)c1cccc(C(=O)N2CCC(CCC(=O)NCc3ccc(F)cc3)CC2)c1 3.52%
COc1ccc(NC(=S)N2N=CCC2c2ccccc2)cc1 (centres undefined) -2.8%
CC(=O)OCC(=O)C1(O)CCC2C3CC(C)C4=CC(=O)CCC4(C)C3C(O)CC21C (centres undefined) 3.04%
COc1cc(OC)cc(C(=O)NCCSCc2ccc(Cl)cc2)c1 0.434%
O=C(Nc1ccc([N+](=O)[O-])cc1)C1CC12CCC2 (centres undefined) 0.622%
CC(C)(C)C(=O)Nc1c(Br)c(C2CC2)nn1-c1ccccc1 -0.807%
COc1cccc(NC(=O)N2CCC(NC(=O)C(Cc3cccc(C)c3)NC(C)=O)CC2)c1 (centres undefined) 3.08%
CC(=O)N1CCc2ccc(N)cc21 3.14%
Cc1cccc(OC(C)C(=O)N2CCc3ccccc3C2)c1 (centres undefined) 4.94%
O=C(OCc1cc(Cl)ccc1OC(F)F)c1cccnc1 2.08%
COc1ccccc1NC(=O)CCC(=O)N1CC(C)Oc2ccc(C)cc21 (centres undefined) 4.08%
COc1ccc(N2C(=O)CCC(C(=O)N(C)C3CCCCC3)C2c2ccc(OC)c(OC)c2)cc1 (centres undefined) 2.46%
COc1cc2c(cc1OC)C(Cc1cc(OC)c(OC)cc1[N+](=O)[O-])=NCC2 -9.32%
COC(=O)C1=CN(c2ccc(F)c(F)c2)C=C(C(=O)OC)C1c1ccc([N+](=O)[O-])cc1 -6.6%
CC(C)(C)NC(=O)NC(=O)COC(=O)CCC1CCCCC1 -1.67%
Cc1cc(C)c(S(=O)(=O)c2cc(F)ccc2C)c(=O)[nH]1 -1.89%
CS(=O)(=O)N1CCc2cc(C(=O)Nc3ccccc3Br)ccc21 -1.09%
COc1cccc(N2CCN(C(=O)Nc3ccc4c(c3)NC(=O)CO4)CC2)c1 -2.58%
CS(=O)(=O)N1CCN(CC(=O)NC2CCCC2)CC1 -0.357%
N#C[C@]1(S(=O)(=O)c2ccccc2)C[C@@H]2ON=C(c3cccc(Br)c3)[C@@H]2C1 0.801%
CC(C(=O)NC1CCCC1)N(c1ccc(Oc2ccccc2)cc1)S(C)(=O)=O (centres undefined) 4.2%
O=C(NCc1ccncc1)C1CCCN(S(=O)(=O)c2ccc(Br)cc2)C1 (centres undefined) 4.64%
CCN(C[C@H]1N[C@@](Cc2ccccc2)(C(=O)OC)[C@H]2C(=O)N(Cc3ccccc3)C(=O)[C@@H]12)C(=O)c1ccc(C)cc1 -2%
O=C(COC(=O)c1ccc(F)c(S(=O)(=O)N2CCOCC2)c1)NCc1ccc2c(c1)OCO2 1.81%
CSc1nc(C)nc(C2CC2)c1C#N 3.92%
O=C(CCN1C(=O)[C@@H]2Cc3ccccc3CN2C1=O)NCc1ccccc1 2.58%
Cn1nc(C(F)(F)F)c2cc(NC(=O)OCC(C)(C)C)sc21 -4.28%
COC(=O)c1c(C(=O)OC)c2n(c1C)CCS2 2.14%
COc1cccc(C(=O)CC(=O)C(=O)Nc2ccc([N+](=O)[O-])cc2C)c1 -7.33%
O=C(NCC1CCCO1)C1CCN(C2CCN(C(=O)C3CCCCC3)CC2)CC1 (centres undefined) 1.41%
O=C(NCc1cccs1)C(=O)NCC1OCCCN1S(=O)(=O)c1ccc(F)cc1 (centres undefined) 3.48%
O=C(NCCCN1CCCC1=O)c1cccc(S(=O)(=O)NCc2ccccc2)c1 -0.664%
FC(F)(F)c1ccc2c3n(nc2c1)CCN=C3c1ccc(Cl)cc1 -3.7%
COC(=O)c1c(C)oc(C)c1S(=O)(=O)NCc1ccc(Cl)cc1 0.138%
CCN(CC)S(=O)(=O)c1ccc(N2CC(C(=O)NCc3cccnc3)CC2=O)cc1 (centres undefined) 2.74%
CC(=O)NNC(=O)c1csc(Cc2c(Cl)sc3ccc(Cl)cc23)n1 -1.54%
Cc1[nH]c2ccccc2c1SCC(=O)Nc1nccs1 -2.52%
COc1cccc(CNC(=O)CCN2C(=S)NC(C)(C)CC2C)c1 (centres undefined) -1.55%
N#C/C(C(=O)N1CCOCC1)=C1/SC(Cc2ccc(F)cc2)C(=O)N1c1ccccc1 (centres undefined) 0.557%
Cc1c(Cl)cccc1NC(=O)Nc1ccc(C(=O)N2CCCC2)cc1 -1.21%
O=C(CCN1C(=O)COc2ccccc21)NCCCN1CCN(c2ccc(F)cc2)CC1 2.7%
COc1ccccc1CCNC(=O)CSc1nnc2ccc(-c3cccnc3)nn12 -1.74%
COC(=O)c1ccccc1NC(=O)CSc1nc2c(c(=O)[nH]1)CCC2 -0.0256%
CCOc1ccc(C(=O)N(Cc2ccc(N(C)C)cc2)C2CCS(=O)(=O)C2)cc1 (centres undefined) -3.39%
CCOc1ccc(NC(=O)CN(C)CC(=O)Nc2cccc(Cl)c2C)cc1OCC -1.93%
CC(C)[C@H](NC(=O)Nc1ccc(S(N)(=O)=O)cc1)C(=O)O 2.71%
O=C(/C=C/c1cccc([N+](=O)[O-])c1)OCC(=O)N1CCOCC1 8.57%
COCCNC(=O)CSc1nc2sccc2c(=O)n1-c1ccccc1 7.71%
CCc1ccc(NC(=O)C(=O)N/N=C(\C)CC(=O)NCCOC)cc1 2.25%
O=C(Nc1cccc(S(=O)(=O)NC2=NCCC2)c1)C1CCCCC1 4.29%
COC(=O)c1sccc1-n1cccc1C(=O)C(=O)N1CCCCC1 -6.14%
Cc1cccc(NC(=S)NCCc2ccc(F)cc2)c1C 0.269%
O=C(NC1CCCC1)C(c1ccccn1)N(C(=O)c1csnn1)C1CCCC1 (centres undefined) 1.68%
CCc1noc(C)c1C(=O)N1CCCC(N2CCN(c3ccc(F)cc3)CC2)C1 (centres undefined) 0.409%
Cn1cc(C2OC(=O)c3ccccc32)c2ccccc21 (centres undefined) 3.97%
COCCN1C(=O)C(=O)/C(=C(/O)c2ccc(S(=O)(=O)N3CCCCC3)cc2)C1c1ccc(OC)c(OC)c1 (centres undefined) -3.13%
COC(=O)c1ccc(Nc2ncnc3sccc23)cc1 1.35%
O=C1CC[C@@H]2CC3(C[C@@H]4CCN1[C@H]24)Nc1cc([N+](=O)[O-])ccc1NC3=NC1CCCCC1 (some centres undefined) -13.9%
O=C(COc1ccc(F)cc1Br)NCC1COc2ccccc2O1 (centres undefined) 2.18%
Cc1cccc(NC(=S)N(CCN(C)C)C(C)c2ccco2)c1 (centres undefined) 3.18%
CC1CN(S(=O)(=O)c2ccccc2)C(C)CN1S(=O)(=O)c1ccccc1 (centres undefined) 0.844%
CC(=O)OCC1(O)CC23CCC4c5ccoc5CCC4(C)C2CCC1C3 (centres undefined) -4.39%
CN(C)CCCNC(=O)c1cc(C(=O)Cc2ccc(Cl)cc2)c[nH]1 -1.05%
Cc1oc(C)c(C(=O)NCCCC(=O)O)c1C(=O)NCCCC(=O)O 3.69%
Cc1ccc2c(c1)nnc1nnc(SCC(=O)O)n12 2.22%
COc1ccc(Nc2ncc(C(=O)N3CCN(c4ccccc4OC)CC3)c3ccccc23)cc1 -5.7%
CC1(C)CC(=O)C=C(NCCN2CCNCC2)C1 3.44%
COc1ccccc1C(=O)C(O)c1ccccc1OC (centres undefined) 2.43%
CC1(C)CC(=O)C=C(c2cccc3c2Oc2ccccc2S3)C1 -13.8%
COC(=O)C1=C(C(=O)OC)C2(OC1c1ccc(Br)cc1)C(=O)c1ccccc1C2=O (centres undefined) -0.0969%
Cc1ccc(S(=O)(=O)c2c[nH]c3ccc(C)cc3c2=O)cc1 4.26%
CCCCCCNCCn1cnc2c(N)ncnc21 3.85%
Cc1cc(C)nc(SC2CCCCC2NS(=O)(=O)c2ccc(Cl)cc2)n1 (centres undefined) -1.81%
Cc1cccc(NC(=O)N(Cc2cc3cc(C)cc(C)c3[nH]c2=O)CC2COCCO2)c1 (centres undefined) -13.7%
COc1ccc(CN(CC(=O)NC2CCCC2)C(=O)CCC(=O)Nc2cc(C)on2)cc1 7.46%
CCOC(=O)C(CC)Sc1ncnc2c1nnn2-c1ccc(F)cc1 (centres undefined) 1.72%
Cc1c(NC(=O)CN(C)CC(=O)Nc2ccc(F)c(F)c2F)c(=O)n(-c2ccccc2)n1C 0.31%
Cc1ccc2[nH]c(C)c(CCNC(=O)NC3CCCCC3)c2c1 11.4%
CN(C(=O)c1cccc(NC(=O)Cc2ccc(NC(=O)C3CCN(C(=O)C4CCCCC4)CC3)cc2)c1)C1CCC1 -0.203%
O=C(CNc1cccc(S(=O)(=O)N2CCCCC2)c1)Nc1ccccc1F 21.8%
COc1ccc(C(=O)NC(=S)N2CCNC(=O)C2CC(=O)OC(C)C)cc1 (centres undefined) 2.82%
O=C(CSc1nnnn1-c1ccc(O)cc1)c1ccc(F)cc1 0.0285%
CCC(=O)Nc1ccc(C(=O)CSc2nnc(CNc3ccc(Cl)cc3)o2)cc1OC -3.49%
CC(=O)Nc1nc2c(s1)C(=O)NCC(C)(C)C2 -2.53%
NC(CSC12CC3CC(CC(C3)C1)C2)C(=O)O (centres undefined) 2.86%
COc1ccc(Cc2nnc(SCC(=O)N(c3ccccc3)C(C)C)n(N)c2=O)cc1 -1.08%
Brc1c(CSc2nncc3ccccc23)nc2ccccn12 1.36%
Cc1cc(C)n(-c2nnc(C)n2NC(=O)c2cccc(Cl)c2)n1 2.43%
CCOc1ccc(CCNC(=O)COC(=O)CCS(=O)(=O)c2ccc(C)cc2)cc1OCC 0.919%
O=C(CCNC(=O)c1ccc([N+](=O)[O-])cc1)Nc1ccccc1N1CCOCC1 5.76%
COc1ccccc1N1CCC(N2CCN(CC(C)(C)C)C(CCO)C2)CC1 (centres undefined) 3.32%
COc1ccccc1C1CC(=O)n2c(nc(-c3ccccc3)c2-c2ccccc2)S1 (centres undefined) -2.94%
CCC1=NN(C(=O)Cc2ccc([N+](=O)[O-])cc2)C(O)(c2ccc(Br)cc2)C1 (centres undefined) -4.46%
Cc1cc(C)cc(NC(=O)N(C)Cc2ccccc2)c1 -5.09%
O=[N+]([O-])c1ccc(S(=O)(=O)Nc2cccc(-c3ccc(N4CCCC4)nn3)c2)cc1 -3.91%
Cc1ccc(S(=O)(=O)N2CCC(C(=O)OCC(=O)N3CC(=O)Nc4ccccc43)CC2)cc1 2.96%

— PubChem BioAssay AID504937 (National Center for Advancing Translational Sciences (NCATS), 2011)
